# In PubChem BioAssay (Tox21):
# Values joined by “and” are separate entries in the source; they are usually repeats but may differ in a detail not shown here. Equal entries are not always repeated. Records with an inconclusive call do not appear. Entries that show only a call come without a potency. Active and inactive are the calls of the source. Calls come from the whole dose curve; as a rule, active = well fitted cell-killing curve with a large enough effect in the repeat runs; inconclusive = weak or mixed curves, or effect the other way; inactive = flat fitted curve, though single readings scatter.
# Experiment: Nuclear factor erythroid 2-related factor 2/antioxidant responsive element (Nrf2/ARE) small molecule agonists: qHTS cell viability counter screen in human keratinocytes (AID 1919968); note: nearly all actives have a fitted effect of over 55% in size
# Settings: KeratinoSens HaCaT ARE cells viability, CellTiter-Fluor, 24 h; series mostly up to 92.4 µM
# Description: U.S. Tox21 Program National Center for Advancing Translational Sciences [NCATS] Division of Preclinical Innovation [DPI] U.S. Environmental Protection Agency [EPA] National Institutes of Environmental Health Sciences [NIEHS] National Toxicology Program [NTP] U.S. Food and Drug Administration [FDA] Tox21 Assay Overview: Oxidative stress has been implicated in the pathogenesis of a variety of diseases ranging from cancer to neurodegeneration. The antioxidant response element (ARE) signaling pathway plays an important role in the amelioration of oxidative stress. The KeratinoSens (Givaudan, Switzerland) is an in vitro test method which quantifies luciferase induction as a measure of activation of Keap1-Nrf2-antioxidationt/electrophile response element (ARE) dependant pathway in HaCaT human keratinocytes stably transfected with a selectable plasmid. The KeratinoSens assay is a cell-based assay with a reporter cell line to detect potential skin sensitizers by their ability to induce the Nrf2/ARE-response. The activation of the report gene under culture conditions can be detected by ONE-Glo Luciferase Assay System (Promega, Madison, WI). This cell line has been used to screen the Tox21 10K compound library to identify agonists that induce oxidative stress. The cytotoxicity of the Tox21 compound library against the KS-ARE cell line was tested in parallel by measuring the cell viability using CellTiter- Fluor assay system (Promega, Madison, WI) in the same wells.
# Tox21 Assay Protocol Summary: HaCaT derived cell line KeratinoSens were dispensed at 1,500 cells/5uL/well in 1536-well white wall/solid bottom plates using a Multidrop Combi (ThermoFisher Scientific, Waltham, MA) dispenser. After the assay plates were incubated at 37 C/5% CO2 for 5 h, 23 nL of compounds dissolved in DMSO, positive controls or DMSO only was transferred to the assay plate by a pintool workstation (Kalypsys, San Diego, CA). The plates were incubated at 37 C/5% CO2 for 23 h, followed by addition of 1uL/well of CellTiter-Fluor reagent into the assay plates using a Flying Reagent Dispenser (Aurora Discovery, San Diego, CA) for cell viability readout that measures cytotoxicity. After 1 h incubation at 37 C/5% CO2 the fluorescence intensity was measured using a ViewLux (PerkinElmer, Shelton, CT) plate reader.
# Potency is the fitted concentration of half-maximal effect.
row,SMILES,Potency
1,Oc1c(Br)cc(Br)cc1Br,inactive
2,COc1ccc(O)c(C(C)(C)C)c1,inactive
3,OCCCl,inactive
4,CC(C)(N)Cc1ccccc1Cl,inactive
5,c1nc[nH]n1,inactive
6,CCOC(=O)C1(c2ccccc2)CCN(CCC(C#N)(c2ccccc2)c2ccccc2)CC1,inactive
7,Clc1cccc(Cl)c1,inactive
8,COc1cc(OC)nc(NC(=O)NS(=O)(=O)c2ncccc2C(=O)N(C)C)n1,inactive
9,NC1(c2ccccc2)CCCCC1,inactive
10,COc1cc(-c2ccc(N)c(OC)c2)ccc1N,inactive
11,O=C1c2ccccc2C(=O)N1SC(Cl)(Cl)Cl,24 µM (active)
12,C=CCc1ccc(OC)cc1,inactive
13,COc1ccccc1OC,inactive
14,CCC[CH2][Sn]([Cl])([CH2]CCC)[CH2]CCC,244 nM (active) and 486 nM (active)
15,CCCCOC(=O)CCC(=O)OCCCC,inactive
16,C[N+](C)(C)CC(=O)[O-],inactive
17,CC(C)(O)C(=O)Nc1ccc([N+](=O)[O-])c(C(F)(F)F)c1,inactive
18,CC(C)(O)C#N,inactive
19,CC(C)c1ccc(O)cc1,inactive
20,O=C(O)C(Cl)(Cl)Cl,inactive

row,SMILES,Potency
1,CCCCCCCCCCCCCCCC[N+](C)(C)C,61.1 µM (active) and 5.96 µM (active)
2,CCCC[n+]1cccc(C)c1,inactive
3,C#CCOC(=O)/C=C(C)/C=C/CC(C)CCCC(C)C (stereo not given),inactive
4,C=CCN1CC[C@]23CCCC[C@H]2[C@H]1Cc1ccc(O)cc13,inactive
5,CCC(C)n1c(=O)[nH]c(C)c(Br)c1=O (stereo not given),inactive
6,Oc1cc(Cl)ccc1Oc1ccc(Cl)cc1Cl,22.2 µM (active) and 29.8 µM (active)
7,O=C(O)CF,inactive
8,CCN(CC)N=O,inactive
9,CN(C)c1ccccc1,inactive
10,Clc1ccc(C(Cl)(Cl)Cl)cn1,inactive
11,COC(=O)c1cncn1C(C)c1ccccc1 (stereo not given),inactive
12,CNC(=O)O/N=C/C(C)(C)S(C)=O (stereo not given),inactive
13,Cc1cccc(N)c1C,inactive
14,C=CC(=O)OCCO,inactive
15,CC(C)(C)OOC(C)(C)CCC(C)(C)OOC(C)(C)C,inactive
16,OCC1CO1 (stereo not given),inactive
17,CCC[CH2][Sn]([Cl])([Cl])[CH2]CCC,1.23 µM (active) and 2.17 µM (active)
18,C=COCCCl,inactive
19,CNC(=O)Oc1cccc2c1OC(C)(C)C2,inactive
20,Cc1ccc2c(c1N)C(=O)c1ccccc1C2=O,inactive
